Screening data deposited in PubChem BioAssay by several laboratories.
Most compounds without a hit are left out; they make up all but 2.9% or so of the library.
ABHD5-PLIN5 inh: ABHD5-PLIN5 protein interaction inhibition. inhibition, % at 4 µM. Q00G26+Q8WTS1. Split G. princeps luciferase complementation, luminescence, 4 h. AID 602281. 360,000 compounds, 0.78% hits;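 active = inhibition above the mean inhibition across every tested compound plus 3 SD, cut at about 22% in these data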;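 note: 0% = DMSO only wells and the 100% control is not disclosed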
DAGLB inhibitor: diacylglycerol lipase beta (human) inhibition; Q8NCG7; HEK293T DAGLB membrane lysate, EnzChek fluorogenic substrate; inhibition, % at 5.17 µM; 340,000 compounds, 0.059% hits; AID 504411; in the data active = inhibition above about 34%;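 note: 0% = enzyme with vehicle and 100% = wells lacking enzyme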
Rtt109 HAT inh: C. albicans Rtt109 histone acetyltransferase inhibition; purified Rtt109/Vps75, ThioGlo CoA-SH fluorescence, 4 h; AID 540336; 330,000 compounds, 0.16% hits; Q5AAJ8; inhibition, % at 34.9 µM;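 active = inhibition of at least 50% in every replicate; inconclusive = best replicate reaches 50% inhibition but some replicates fall short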
sPLA2-III inh: Blocks human group III sPLA2 activity; 370,000 compounds, 0.56% hits; inhibition, % at 12.2 µM; QFRET BODIPY PC-A2 liposome hydrolysis, fluorescence;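 active = inhibition above mean plus 3 SD of compounds lying within the high and low control bounds, cut at about 19% in these data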;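 note: 0% = median of test compound wells and 100% = no enzyme DMSO wells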
Target sequence (Q9NZ20 whole entry, looked up): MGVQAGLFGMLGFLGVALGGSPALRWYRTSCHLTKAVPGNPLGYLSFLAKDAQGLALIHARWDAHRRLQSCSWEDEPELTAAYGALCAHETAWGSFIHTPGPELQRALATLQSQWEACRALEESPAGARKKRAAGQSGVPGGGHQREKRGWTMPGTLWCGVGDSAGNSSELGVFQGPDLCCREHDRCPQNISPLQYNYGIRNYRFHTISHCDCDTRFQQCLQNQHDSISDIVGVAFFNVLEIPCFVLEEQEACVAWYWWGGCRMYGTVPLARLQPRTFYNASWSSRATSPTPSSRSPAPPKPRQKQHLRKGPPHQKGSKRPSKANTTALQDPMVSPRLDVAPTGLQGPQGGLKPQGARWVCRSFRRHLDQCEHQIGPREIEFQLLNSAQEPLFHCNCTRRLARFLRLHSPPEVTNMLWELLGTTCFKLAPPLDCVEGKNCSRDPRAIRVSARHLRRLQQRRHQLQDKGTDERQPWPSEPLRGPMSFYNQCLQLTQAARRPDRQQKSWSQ
Myeloid diff MLP: promotes myeloid progenitor differentiation | ER-HoxA9 myeloid progenitors, lysozyme-GFP differentiation, flow cytometry | calls only at 10 µM | 360,000 compounds, 1% hits | AID 624256;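 active = normalized GFP-positive differentiation at or above the plate's own cutoff, the solvent-only control mean plus 3 SD; inconclusive = no clear call, values can overlap the other calls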;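 note: cells exposed to compound for four days before flow analysis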
H9c2 protect: protects H9c2 cardiomyocytes from peroxide injury; 360,000 compounds, 0.63% hits; AID 588492; protection from H2O2 cell death, % at 20 µM; H2O2 injury protection, ATPLite, 2 h;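 active = compounds giving at least 50% protection of heart cells from peroxide-induced death in the single-dose screen, raw or plate-pattern-corrected value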;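 note: 0% = DMSO wells with peroxide and 100% = DMSO wells without peroxide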
Myeloid diff: promotes myeloid progenitor differentiation | shares compounds with Myeloid diff MLP | ER-HoxA9 myeloid progenitors, GFP/Mac1 double-positive flow | calls only | 2,300 compounds, 2% hits;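 active = share of green or green-and-red cells above 9 and 9% in run 1 or 4 and 3% in run 2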
GFP autofluor: flagged as fluorescent in myeloid differentiation counter-screen | shares compounds with Myeloid diff MLP | ER-HoxA9 myeloid progenitors, no estrogen, GFP autofluorescence flow cytometry; vehicle wells 0%, positive control 100% | fluorescence response, % (concentration not given with the values) | 2,300 compounds, 7.4% hits | AID 651707;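 active = over 5% cells positive for green fluorescent reporter, or over 2% positive for both it and APC stain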;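 note: range taken on the double positive population between DMSO and positive control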
* = called active by the depositor; i = inactive; u = inconclusive; x = no result shown; + = active, no number.

SMILES	ABHD5-PLIN5 inh	DAGLB inhibitor	Rtt109 HAT inh	sPLA2-III inh	Myeloid diff MLP	H9c2 protect	Myeloid diff	GFP autofluor
CCNC(=S)N(CCc1c(C)[nH]c2ccccc12)Cc1cc(OC)c(OC)c(OC)c1	3	3	-2	-12	i	5	i	0
COc1ccnc(Oc2ccc(C)cc2C)c1C#N	3	0	3	5	+	-6	i	0
CCOC(=O)C/C(C)=N/NC(=O)CN(c1ccc(Br)cc1)S(=O)(=O)c1ccccc1	-4	-2	-1	-14	i	-6	x	x
O=C(CSc1oc(-c2ccccc2)nc1S(=O)(=O)c1ccc(F)cc1)NCC1CCCO1 (stereo unspecified)	3	-1	2	3	i	-2	i	0
CN(c1nc(-c2ccccc2)cs1)C1CCS(=O)(=O)C1 (stereo unspecified)	-4	-2	2	17	i	-4	x	x
COc1ccccc1NC(=O)CSc1nnnn1-c1ccc2c(c1)OCO2	6	2	-15	-6	i	-1	i	0
Cc1ccc2[nH]c(O)c(N=NC(N)=S)c2c1	-1	2	1	11	i	-9	x	x
CCOC(=O)N1CCC(N2CCN(S(=O)(=O)c3ccc(OC)cc3)CC2)CC1	4	2	-2	3	i	-3	i	3.5*
CCCn1c(CNC(=O)Cc2ccccc2)nc2ccccc21	0	3	0	6	i	3	x	x
CCOC(=O)/C=C1\SCC(=O)N1CC(=O)NC1CCCCC1	7	-2	x	-13	+	0	i	0
COc1ccc(/C=C/C(=O)c2ccc3c(c2)OCO3)cc1OC	-6	-6	0	-1	i	14	x	x
N#CCCN(C(=O)COC(=O)c1ccc2c(=O)n3c(nc2c1)CCC3)c1ccc(F)cc1	-4	5	-1	-2	i	-1	x	x
Cn1c(SSc2ccc(-c3cccnc3)n2C)ccc1-c1cccnc1	5	-5	1	-12	u	-6	x	x
CC1(C(=O)NCCCNc2ncc(C(F)(F)F)cc2Cl)C=CCN1C(=O)c1ccccc1 (stereo unspecified)	-1	-3	-9	2	i	-1	x	x
O=C(Nc1ccc(Cc2ccncc2)cc1)C1CCC(N2C(=O)C3C4C=CC(C5CC45)C3C2=O)CC1 (stereo unspecified)	-3	-2	3	-4	+	-1	i	1
Cc1ccc(C(=O)Nc2cccc(C(=O)N/N=C/c3ccc(O)cc3)c2)cc1	3	-3	4	-13	+	-8	i	1
CCc1nc2ccc(C(=O)NCCC(C)C)cn2c1N(C)Cc1nccs1	10	x	x	9	i	6	x	x
COc1ccc2cc(CN(CC3CCCO3)S(=O)(=O)c3ccccc3)c(=O)[nH]c2c1 (stereo unspecified)	14	-2	x	-12	+	9	i	0
OCCN(Cc1ccccc1)Cc1ccc(F)c(F)c1	2	-4	-15	x	i	-3	i	0
CON(C)C(=O)CCN(Cc1ccccc1)C(=O)OC(C)(C)C	0	1	-4	5	i	2	x	x
O=C(NC1CCCC1)c1cnc2n(c1=O)CCS2	-2	-1	5	11	i	1	i	0
CN=C(NC)SC1CC(=O)N(c2ccccc2)C1=O (stereo unspecified)	8	5	2	-4	i	9	i	0
COc1ccc(N2CCN(C(=O)c3ccc(C)c(Cl)c3)CC2)cc1	11	-4	30	0	i	-2	i	0
CCCc1[nH]n(-c2ccc(F)cc2)c(=O)c1C=Nc1cccc(F)c1	-5	0	-1	13	i	7	i	2
O=C1S/C(=C\c2ccc(N3CCOCC3)o2)C(=O)N1c1ccccc1	-1	2	2	-21	+	-18	i	9.6*
COc1ccc(-c2csc(C(NC(C)=O)c3cccc(F)c3)n2)cn1 (stereo unspecified)	2	x	x	3	+	-4	i	1
